In PubChem BioAssay:
Records with an inconclusive call do not appear. The source made the active and inactive calls. Cut-off not given; nearly all actives show AC50 up to about 26 µM.

Assay: viability loss in pontine glioma line – cell-based, SU-DIPG-XVII, MIPE5.0, CellTiter-Glo, qHTS, dose response (AID 1347060);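 on AC50: cells exposed to compound for 48 hours before viability readout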
Conditions: CellTiter-Glo ATP luminescence

| SMILES | AC50 | outcome |
| --- | --- | --- |
| O=C(/C=C/c1ccc(Cl)cc1)N1CCC2(CC1)CN(Cc1ccc(Cl)c(Cl)c1)C(=O)O2 | 18.6 µM (active) | – |
| O=C(CCNC(=O)c1ccc(OC(F)(F)F)cc1)N[C@@H]1CCCc2ccccc21 | 20.9 µM (active) | – |
| COc1cccc(Nc2ncnn3ccc(CN4CC[C@@H](N)[C@H](O)C4)c23)c1 | 14.8 µM (active) | – |
| CCCOc1ccc(CCc2nc3cc(-c4c(C)noc4C)ccc3n2CCN2CCOCC2)cc1 | – | inactive |
| COc1ccc(Cl)c(Nc2ncnc3cc(OCC4CCN(C)CC4)c(OC)cc23)c1 | 3.72 µM (active) | – |
| Cc1onc(-c2ccc(F)cc2)c1COc1ccc(C(=O)N2CCS(=O)(=O)CC2)cn1 | – | inactive |
| COc1cc2c3c(n(CCCN4CCOCC4)c(=O)c2cc1OC)-c1cc2c(cc1C3=O)OCO2 | 0.0417 µM (active) | – |
| C[C@@H](O)[C@@H](C)Oc1nc(Nc2ccc(S(=N)(=O)C3CC3)cc2)ncc1C(F)(F)F (stereo partly specified) | 20.9 µM (active) | – |
| NC(=O)c1cc(F)cc2c1C(=O)N(C1CCN(C3CCC(F)(F)CC3)CC1)C2 | – | inactive |
| CN1C[C@@H]2c3ccccc3Oc3ccc(Cl)cc3[C@H]2C1 | – | inactive |
| C=C1CCC[C@]2(C)C=C3OC(=O)C(C)=C3C[C@@H]12 | – | inactive |
| Nc1nc(OCc2cc(Br)cs2)c2[nH]cnc2n1 | – | inactive |
| COC(=O)C1=C(C)NC(c2ncc(F)cc2F)=N[C@@H]1c1ccc(F)cc1Cl | – | inactive |
| C[C@@H]1CC(=O)Nc2cccc(-c3ccc4c(c3)c(-c3cnn(C)c3)nn4C)c2N1 | – | inactive |
| CC[C@H](Nc1ncnc2nc[nH]c12)c1oc2ccccc2c(=O)c1-c1cccc(F)c1 | – | inactive |
| NS(=O)(=O)c1ccc(Cc2c(-c3cccc(-c4ccccc4)c3)nn(-c3nc(C(=O)O)cs3)c2CC2CC2)cc1 | 23.5 µM (active) | – |
| Cc1noc2c1-c1ccccc1C(c1ccc(Cl)cc1)=N[C@H]2CC(N)=O | – | inactive |
| COc1cc(C(N)=O)ccc1NC(=O)[C@@H]1N[C@@H](CC(C)(C)C)[C@@]2(C(=O)Nc3cc(Cl)ccc32)[C@H]1c1cccc(Cl)c1F | 23.5 µM (active) | – |
| CC(C)NCCCn1c(Sc2cc(Cl)cc(Cl)c2)nc2c(N)ncnc21 | – | inactive |
| CC(C)n1cnc2c(NCCCCCCNC(=O)OC(C)(C)C)nc(NCCO)nc21 | 23.5 µM (active) | – |
| CNC(=O)c1cc(Oc2ccc3nc(N[C@@H]4CCCC[C@H]4O)sc3c2)ccn1 | – | inactive |
| O=C(NO)C1(CS(=O)(=O)c2ccc(Oc3ccc(Cl)cc3)cc2)CCOCC1 | – | inactive |
| CNc1ncc2cc(-c3cc(NC(=O)NCCC(C)(C)C)c(F)cc3C)c(C)nc2n1 | – | inactive |
| COCCOC(=O)N1CCN(S(=O)(=O)c2cc(F)c(Oc3ccc(Cl)cc3)c(F)c2)C(C(=O)NO)C1 (stereo unspecified) | – | inactive |
| Cn1ncnc1[C@H]1c2n[nH]c(=O)c3cc(F)cc(c23)N[C@@H]1c1ccc(F)cc1 | 0.742 µM (active) | – |
| C[C@H]1C[C@@H](n2c(Nc3ccc(OC(F)(F)F)cc3)nc3cc(CCC(=O)O)ccc32)CC(C)(C)C1 | 23.5 µM (active) | – |
| CC(=O)C1CCC2C3CCC4=CC(=O)CCC4(C)C3CCC12C (stereo unspecified) | – | inactive |
| CN(C)CCN1C(=O)c2cccc3cc(NC(N)=O)cc(c23)C1=O | 18.6 µM (active) | – |

Assay: JHH-DIPG-1 glioma cell viability, MIPE5.0 library, CellTiter-Glo luminescence, qHTS (AID 1347067);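 further: cells exposed to compound for 48 hours before readout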
Conditions: JHH-DIPG-1 glioma viability, CellTiter-Glo ATP luminescence

| SMILES | outcome | AC50 |
| --- | --- | --- |
| CCS(=O)(=O)N1CCC(C(C)n2c(C)c(C(=O)NCc3c(OC)cc(C)[nH]c3=O)c3ccccc32)CC1 (stereo unspecified) | inactive | – |
| CCn1c(N)c(C(=O)NC)c(=O)c2ccc(C#CC(C)(O)COC)nc21 (stereo unspecified) | inactive | – |
| Cc1cccc(-c2nn3c(c2-c2ccnc4ccc(C(N)=O)cc24)CCC3)n1 | inactive | – |
| CC(C)(c1ccc(OCC(O)CO)cc1)c1ccc(OCC(O)CCl)cc1 (stereo unspecified) | inactive | – |
| O=C(Nc1ccnc(NC(=O)C2CC2)c1)c1c(Cl)cccc1Cl | – | 2.63 µM (active) |
| Cc1cc(CS(=O)(=O)c2ccccc2)cc(OCc2ccc(CN3CCC[C@@H]3CO)cc2)c1 | inactive | – |
| O=C(CCNC(=O)c1ccc(OC(F)(F)F)cc1)N[C@@H]1CCCc2ccccc21 | – | 8.33 µM (active) |
| COc1cccc(Nc2ncnn3ccc(CN4CC[C@@H](N)[C@H](O)C4)c23)c1 | inactive | – |
| CCCOc1ccc(CCc2nc3cc(-c4c(C)noc4C)ccc3n2CCN2CCOCC2)cc1 | – | 20.9 µM (active) |
| COc1ccc(Cl)c(Nc2ncnc3cc(OCC4CCN(C)CC4)c(OC)cc23)c1 | – | 20.9 µM (active) |
| Cc1onc(-c2ccc(F)cc2)c1COc1ccc(C(=O)N2CCS(=O)(=O)CC2)cn1 | inactive | – |
| COc1cc2c3c(n(CCCN4CCOCC4)c(=O)c2cc1OC)-c1cc2c(cc1C3=O)OCO2 | – | 8.33 µM (active) |
| NC(=O)c1cc(F)cc2c1C(=O)N(C1CCN(C3CCC(F)(F)CC3)CC1)C2 | inactive | – |
| CN1C[C@@H]2c3ccccc3Oc3ccc(Cl)cc3[C@H]2C1 | inactive | – |
| C=C1CCC[C@]2(C)C=C3OC(=O)C(C)=C3C[C@@H]12 | inactive | – |
| NS(=O)(=O)c1ccc(Cc2c(-c3cccc(-c4ccccc4)c3)nn(-c3nc(C(=O)O)cs3)c2CC2CC2)cc1 | – | 20.9 µM (active) |
| COc1cc(C(N)=O)ccc1NC(=O)[C@@H]1N[C@@H](CC(C)(C)C)[C@@]2(C(=O)Nc3cc(Cl)ccc32)[C@H]1c1cccc(Cl)c1F | – | 23.5 µM (active) |
| CC(C)NCCCn1c(Sc2cc(Cl)cc(Cl)c2)nc2c(N)ncnc21 | inactive | – |
| CC(C)n1cnc2c(NCCCCCCNC(=O)OC(C)(C)C)nc(NCCO)nc21 | – | 18.6 µM (active) |
| O=C(NO)C1(CS(=O)(=O)c2ccc(Oc3ccc(Cl)cc3)cc2)CCOCC1 | – | 3.72 µM (active) |
| COCCOC(=O)N1CCN(S(=O)(=O)c2cc(F)c(Oc3ccc(Cl)cc3)c(F)c2)C(C(=O)NO)C1 (stereo unspecified) | – | 16.6 µM (active) |
| Cn1ncnc1[C@H]1c2n[nH]c(=O)c3cc(F)cc(c23)N[C@@H]1c1ccc(F)cc1 | inactive | – |
| CC(=O)C1CCC2C3CCC4=CC(=O)CCC4(C)C3CCC12C (stereo unspecified) | inactive | – |
